In the library only some 2.9% were active in any assay of this set; here they are far more common.
esBAF inh – Bmi1 luciferase reporter increase in mESCs, primary screen, esBAF inhibitor project, mouse ES cells, Bmi1 luciferase knock-in, single point | 24 h; 100% = twice the neutral-well signal | 2% of 350,000 active | reporter increase, % at 12.5 µM; in the data active = activation above about 40%;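 also: 0% = median of the plate's neutral control wells and 100% = double that signal; a rise in the Bmi1 reporter signal indicates esBAF inhibition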
N-glyco inh – increase of ERlucT glycosylation luciferase signal, primary screen, N-linked glycosylation inhibitor project, D54 ERlucT cells, luminescence, set 2; 0.23% of 360,000 active; D54 ERlucT glycosylation luciferase reporter, 24 h; percent of 100 nM tunicamycin response; reporter increase, % at 12.5 µM;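 active = mean luciferase reporter signal, scaled so untreated is 0 and the glycosylation-blocking control 100, at or above a set limit in every replicate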;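 also: luciferase carries N-glycosylation sites so blocking glycosylation raises the light; 0% = median of neutral control wells and 100% = median of 100 nM tunicamycin wells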
Wnt act – Wnt/beta-catenin pathway activators, primary screen, cell-based, plate reader, single point; 1.2% of 300,000 active; Wnt/beta-catenin reporter cell assay, activator; activation, % at 9.35 µM; AID 743398, 2014; in the data active = activation above about 30%, passing the limit was not always enough;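 also: 0% = neutral control wells and 100% = positive control wells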
Vif imaging – HIV Vif self-association inhibitors, primary screen, imaging, HEK293T, single point; AID 602346, 2012; 0.35% of 340,000 active; HEK293T cells, Vif self-association by quenched fluorescence, 24 h; inhibition, % at 7.49 µM; in the data active = inhibition above about 50%, passing the limit was not always enough
PvdQ acylase – P. aeruginosa PvdQ acylase inhibitors, primary screen, biochemical, fluorescence, plate reader and imaging, single point | PvdQ acylase [Pseudomonas aeruginosa LESB58] | purified PvdQ acylase | inhibition, % at 10 µM | 0.063% of 340,000 active; in the data active = inhibition above about 30%, passing the limit was not always enough;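 also: 0% = vehicle neutral wells and 100% = reference inhibitor wells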
MITF TRPM1 HTS – activators of MITF-driven TRPM1 promoter reporter, primary screen, cell-based, SK-MEL-5, luciferase, single point. SK-MEL-5 TRPM1-promoter luciferase, 24 h; % of positive control, neutral wells = 0. activation, % at 12.5 µM. 0.75% of 300,000 active;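 active = mean activation of at least 80% with every replicate also reaching 80%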;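 also: 0% = neutral control wells and 100% = parthenolide positive control wells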
* = called active by the depositor; ? = inconclusive; / = no result given.

SMILES	esBAF inh	N-glyco inh	Wnt act	Vif imaging	PvdQ acylase	MITF TRPM1 HTS
O=C(O)[C@H]1[C@H](CO)[C@H]2Cn3c(ccc(-c4ccccc4F)c3=O)[C@H]2N1C(=O)c1cnccn1	4	/	/	/	/	/
COCCN=C1Sc2nc3ccc(C)cc3cc2CN1Cc1ccco1	54*	-2	-3	/	-15	24
COC(=O)C(=Cc1ccc(-c2ccsc2C(=O)OC)o1)C(=O)OC	/	35*	0	-2	-8	55
CC(C)CC#Cc1cnc2c(c1)C(=O)N([C@H](C)CO)C[C@H](C)[C@H](CN(C)C(=O)c1cccnc1)O2	-9	/	/	/	/	/
NC(=O)N/N=C(/CCCCCC/C(=N\NC(N)=O)c1ccccc1)c1ccccc1	/	2	37*	-8	/	/
Cc1noc(C)c1NC(=O)Nc1ccc2c(c1)C(=O)N([C@H](C)CO)C[C@H](C)[C@@H](CN(C)C(=O)CCCN(C)C)OCCCC[C@@H](C)O2	0	/	/	/	/	/
CCCCc1ccc(-c2nc(N)n[nH]2)cc1	29	-4	35*	1	-11	57
Cn1c(SCC(=O)c2ccccc2)nnc1-c1ccccn1	36	-4	57*	-4	-3	/
C[C@H]1CCCCO[C@H](CN(C)C(=O)Nc2cccc3ccccc23)[C@@H](C)CN([C@@H](C)CO)C(=O)c2cc(NC(=O)c3ccncc3)ccc2O1	7	/	/	/	/	/
O/C(=C\c1nc2ccccc2[nH]1)c1cccs1	42*	2	39*	9	-5	6
COc1ccc(C(=O)/C=C/N(C)C)cc1	9	-1	66*	-7	-13	/
Cc1csc(NC(=O)c2cc3ccccc3o2)n1	-28	-18	?	/	-11	7
COc1ccc(C=C2CCc3ccccc3C2=O)cc1	/	-10	-1	-3	/	/
Nc1ccc(-c2nc3ncccc3o2)c(Cl)c1	?	-5	42*	2	6	43
C/C(=N\NC(=O)c1ccccc1)c1ccc(NC(=O)c2cccs2)cc1	/	4	-1	1	-10	24
O=C(Nc1ccc2c(c1)OCCO2)c1cccs1	8	-7	15	-5	9	43
O=C(COC(=O)c1ccc(Br)cc1)NCC1CCCO1 (stereo not drawn)	-8	1	-1	-1	-11	16
Cc1ccc(-n2nc3ccc(NC(=O)/C=C/c4ccco4)cc3n2)cc1	/	2	58*	0	-10	9
Brc1ccc(-c2csc(-c3c[nH]c4ccccc34)n2)cc1	67*	3	-2	-3	-14	20
O=[N+]([O-])c1cccc(CSc2nc3ccccc3[nH]2)c1	/	1	/	-6	2	35
O=C(/C=C/c1cccs1)Nc1cccnc1	/	0	12	7	2	92*
CCNC(=O)COc1ccc(F)cc1C(=O)c1cnn(-c2ccccc2)c1	3	1	0	2	3	-11
CCCCCCCNC(=O)C1(CC2CC(c3ccccc3)=NO2)CCN(C(=O)c2ccccc2)CC1 (stereo not drawn)	11	-1	-1	-9	-13	-7
Cc1cc(C(=O)CSc2nncs2)c(C)n1-c1ccc2c(c1)OCO2	80*	-3	/	-32	3	71
NC(=O)c1ccsc1NC(=O)c1ccc(S(=O)(=O)N2CCCCC2)cc1	100*	-1	10	-13	-5	/
CCC(=O)N(C)C[C@H]1Oc2cc(C#Cc3ccccc3)ccc2S(=O)(=O)N([C@@H](C)CO)C[C@@H]1C	8	/	/	/	/	/
COC(=O)C[C@H]1CC[C@H]2[C@@H](COc3ccc(NC(=O)c4cncs4)cc3C(=O)N2C)O1	-1	/	/	/	/	/

Assay outcomes (PubChem BioAssay)
